sEH activator: increases human soluble epoxide hydrolase activity; 0.04% of 91,000 active; purified human sEH enzymatic activity, activator screen; activation, % at 2 µM; P34913; in the data active means activation above about 37%
CYP2C9 act: CYP2C9 (human) activation. P11712. recombinant CYP2C9, luciferin-H conversion, luminescence; hits give high values; factor 1 = untreated enzyme, 0 = blocked. activation factor at 5 µM. 1.4% of 96,000 active. AID 1024;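 active means activation factor of 2 or more for CYP2C9 at a 5 µM dose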;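 further: 0 = sulfaphenazole-blocked wells and 1 = vehicle-only wells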
sEH inhibitor: blocks human soluble epoxide hydrolase activity; P34913; recombinant human sEH enzymatic activity assay; inhibition, % at 2 µM; 0.34% of 91,000 active; AID 707; in the data active means inhibition above about 80%
CYP2C19 inh: inhibitors of human CYP2C19 | CYP2C19 Supersomes, luciferin-H EGE luminescence, 30 min | inhibition, % at 5 µM | 21% of 96,000 active;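 active means CYP2C19 inhibition above a set limit at 5 µM in the primary screen, cut at about 50% in these data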;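 further: plate controls were negative control wells for no effect and 2.5 mM tranylcypromine positive control for full effect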
Target sequence (P33261 whole entry, looked up): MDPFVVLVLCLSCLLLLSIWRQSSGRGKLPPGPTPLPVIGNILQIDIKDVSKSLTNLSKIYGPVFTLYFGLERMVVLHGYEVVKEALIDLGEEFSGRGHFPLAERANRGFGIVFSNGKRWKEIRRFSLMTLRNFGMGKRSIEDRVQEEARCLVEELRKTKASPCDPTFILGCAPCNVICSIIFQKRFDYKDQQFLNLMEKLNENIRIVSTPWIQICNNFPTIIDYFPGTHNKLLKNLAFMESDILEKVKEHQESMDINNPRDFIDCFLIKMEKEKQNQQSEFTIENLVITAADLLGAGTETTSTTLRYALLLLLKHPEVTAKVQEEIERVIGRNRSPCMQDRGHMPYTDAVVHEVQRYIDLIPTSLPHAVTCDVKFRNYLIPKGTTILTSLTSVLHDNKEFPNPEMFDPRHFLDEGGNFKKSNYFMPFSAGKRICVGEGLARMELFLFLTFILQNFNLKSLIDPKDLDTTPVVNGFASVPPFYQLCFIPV
CYP2C9 inhib: blocks human cytochrome P450 2C9. AID 777. P11712. inhibition, % at 5 µM. CYP2C9 Supersomes, luciferin-H conversion, luminescence. 20% of 96,000 active;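 active means blocking of liver enzyme CYP2C9 beyond about 50% at 5 µM, limit read from the data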
CYP2C19 activ: increases human CYP2C19 enzyme activity; P33261; recombinant CYP2C19, luciferin-H EGE luminescence; hits give high values; 0 = fully inhibited enzyme, 1 = untreated enzyme; activation factor at 5 µM; 96,000 tested, under 10 active;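 active means activation factor of at least 2 at 5 µM in the primary screen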;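 further: 0 = wells with 2.5 mM tranylcypromine and 1 = vehicle-only wells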
The depositor's hits bear a star; / = no result given. An excerpt weighted towards active compounds, which were near 27% of everything screened.

SMILES | sEH activator | CYP2C9 act | sEH inhibitor | CYP2C19 inh | CYP2C9 inhib | CYP2C19 activ
N#CC1=C(N)N=C(SCc2cccc3ccccc23)C(C(N)=O)C12CCCCC2 (centres undefined) | -16 | 0.3 | 15 | 72* | 74* | 0.3
CCn1c(SCc2ccc(C(=O)Nc3nccs3)cc2)nnc1-c1ccc(N)cc1 | 0 | 0.3 | 2 | 29 | 68* | 0.7
c1ccc2c(c1)nnn1c3ccccc3nc21 | 4 | 0.4 | -5 | 73* | 62* | 0.3
CCOC(=O)c1sc2nc(CC(=O)OC)nc(NCc3ccc(Cl)cc3)c2c1C | -7 | 0.9 | 4 | 7 | 7 | 0.9
C/C(=N\NC(=O)c1ccc(Br)cc1)c1ccccc1 | 0 | 0.7 | 0 | 61* | 28 | 0.4
O=C(COC(=O)c1ccco1)NCc1ccco1 | -10 | 1.2 | 12 | 0 | -18 | 1
CCc1cccc(NC(=O)CCSCCC(=O)Nc2cccc(CC)c2)c1 | -50 | 0.4 | 50 | 23 | 62* | 0.8
Cc1ccc(S(=O)(=O)Cc2ccc(C(=O)N3CCCC3)o2)cc1 | 16 | 0.8 | -13 | 58* | 19 | 0.4
O=C(CCC1COc2ccccc2O1)NC1CCCCC1 (centres undefined) | -55 | 0.9 | 56 | 56* | 12 | 0.4
O=C(NC1CCCCC1)C1CCN(S(=O)(=O)c2cccs2)CC1 | -57 | 1.2 | 57 | -10 | -22 | 1.1
Cc1cccnc1NC1OC(=O)c2ccccc21 (centres undefined) | -10 | 1 | 8 | -15 | -3 | 1.1
Cc1nc2nc3c(cn2n1)C(=O)CC(C)(C)C3 | 6 | 1.4 | -8 | 8 | -36 | 0.9
Cc1ccc(NC(=O)CC2COc3ccccc3O2)cc1 (centres undefined) | -40 | 0.7 | 40 | 69* | 29 | 0.3
CCn1ncc(Br)c1C(=O)NC(C)c1ccccc1 (centres undefined) | -4 | / | 5 | / | / | /
CCOc1ccccc1NC(=O)COn1nnc2ccccc21 | 9 | 2.2* | -9 | 92* | -121 | 0.1
CCOc1ccc(NC(=O)CSc2nc3ccccc3c(=O)n2CCNC(C)=O)cc1 | 13 | 0.9 | -13 | 6 | 6 | 0.9
COC(=O)c1ccc(NS(=O)(=O)c2ccc(SC)cc2)cc1 | 0 | 0.9 | 1 | -14 | 7 | 1.1
Cn1c(SCCCC(=O)c2ccccc2)nnc1-c1ccncc1 | -1 | 0.5 | 0 | 68* | 54* | 0.3
Cc1cccc(-n2c(Cc3cc(=O)[nH]c(=O)[nH]3)nnc2SCC(=O)N2CCCCC2)c1 | 24 | 1 | -23 | -14 | -4 | 1.1
OCCSc1nc2ccccc2n1CCOc1ccccc1 | 2 | 0.2 | -2 | 91* | 78* | 0.1
O=C(C/C=N/OCc1c(Cl)cccc1Cl)c1ccccc1 | 12 | 1 | -12 | 22 | 0 | 0.8
Cc1ccc(S(=O)(=O)NCCCNC(=O)N2CCOCC2)cc1 | -3 | 1 | 8 | 6 | -4 | 0.9
CC(=O)c1cnc(Nc2nc(C)c3cccc(C)c3n2)nc1C | / | 1 | / | -1 | 3 | 1
CC(C)n1c(C(=O)OCC(=O)NCc2ccc3c(c2)OCO3)cc2occc21 | / | 0.4 | / | 12 | 59* | 0.9
CCn1c(C)nc2cc(C(=O)OC(C(F)(F)C(F)F)C(F)(F)C(F)F)ccc21 | 16 | 0.5 | -18 | 48 | 54* | 0.5
SMILES | sEH activator | CYP2C9 act | sEH inhibitor | CYP2C19 inh | CYP2C9 inhib | CYP2C19 activ
N/C(=N\OC(=O)c1ccc(Cl)cc1)c1nonc1N | -4 | 0.7 | 4 | 10 | 27 | 0.9
Cc1cccc(C)c1NC(=O)N1CCC(c2nc3ccccc3o2)CC1 | / | 0.9 | / | 6 | 14 | 0.9
O=C(NC1CC1)c1c[nH]c2ccc(S(=O)(=O)Nc3cccc(C(F)(F)F)c3)cc2c1=O | -3 | 0.5 | 0 | 15 | 54* | 0.8
CCN(CC)C(=O)C(Cc1ccccc1)N1C(=O)c2ccccc2C1=O (centres undefined) | 11 | 0.5 | -13 | 67* | 53* | 0.3
O=C(CSc1ncccc1C(=O)O)NCCC1=CCCCC1 | 3 | 0.9 | -2 | 0 | 6 | 1
COC(=O)c1ccccc1OCC(=O)N1CCN(c2ccc(F)cc2)CC1 | -7 | 1 | 4 | 48 | 2 | 0.5
COc1cccc(S(=O)(=O)Nc2ccc(C(=O)N3CCN(C(=O)c4ccco4)CC3)cc2)c1 | 5 | / | -1 | / | / | /
CC1CN(c2ccc(S(=O)(=O)N3CCOCC3)cn2)CC(C)O1 (centres undefined) | -8 | 1 | 8 | -19 | -2 | 1.2
CCCCn1c(CNC(=O)CCC)nc2ccccc21 | -5 | 1 | 4 | 22 | 4 | 0.8
Cc1cc(C)cc(Nc2ncc3c(n2)CC(c2ccco2)CC3=O)c1 (centres undefined) | 6 | 0.4 | -2 | 37 | 58* | 0.6
COc1ccc(C)cc1NC(=O)C(=O)NCc1ccncc1 | -3 | 0.2 | 2 | 41 | 78* | 0.6
O=C(C1CCCCC1)N1CCC(c2nc3c(nnn3Cc3c(F)cccc3Cl)c(=O)[nH]2)CC1 | 2 | / | 0 | / | / | /
CCn1c(SCC(=O)NCc2ccccc2)nnc1-c1c[nH]c2ccccc12 | -4 | 0.2 | 2 | 77* | 81* | 0.2
CC(C)(C)NC1=CC(=O)OC12CCCCC2 | -2 | 1 | -1 | -8 | -4 | 1.1
NC(=O)N1CCN(C(=O)c2ccco2)CC1 | 4 | 1.4 | -6 | -23 | -35 | 1.2
N#CCCNCC1(c2ccccc2)CCCC1 | 6 | 1 | -1 | 16 | 0 | 0.8
Cc1nnc(SCC(N)=O)n1CCc1ccccc1 | 8 | / | -8 | / | / | /
O=C(Nc1ccccc1N1CCN(C(=O)c2ccc(Cl)cc2)CC1)c1cc2ccccc2o1 | -5 | 0.1 | 7 | 75* | 92* | 0.2
CC(C)c1nc(N2CCOCC2)c(C#N)c2c1CCC2 | 19 | 0.8 | -15 | 16 | 22 | 0.8
CCOc1ccc(CC(C(N)=O)C(N)=O)cc1CN(C)C | / | 1.1 | / | -11 | -5 | 1.1
CC1(C)NC(=O)N(CC(O)CN2C(=O)NC(C)(C)C2=O)C1=O | 16 | 1 | -16 | -5 | 1 | 1
CC(NS(=O)(=O)c1ccccc1)C(N)=O (centres undefined) | 0 | 1.2 | -5 | -5 | -23 | 1.1
O=C(c1ccccc1)c1ccc(OCCCN2CCCCC2)cc1 | 5 | 1.1 | -5 | -18 | -6 | 1.2
COc1ccc(C(=O)Nc2ccccc2C(=O)NCCCn2ccnc2)cc1 | -12 | 0 | 11 | 85* | 100* | 0.2
COc1ccc(NC(C)=O)cc1NC(=O)CN1CCN(CC(=O)Nc2ccccc2Cl)CC1 | 14 | 0.8 | -13 | 46 | 23 | 0.5
CCOC(=O)c1c(NC(=O)c2ccc(N3C(=O)C4C5C=CC(C5)C4C3=O)cc2)sc2c1CCCC2 (centres undefined) | -1 | 0.3 | 1 | 14 | 66* | 0.9
O=C(COC(=O)c1ccco1)Nc1ccccc1 | 6 | 0.8 | -6 | 58* | 18 | 0.4

Screening data as filed in PubChem.
